We go through 78 compounds from PubChem BioAssay AID1645887 (National Center for Advancing Translational Sciences (NCATS), 2021).

In all, about 16,000 compounds went through this assay and about 40 (0.2%) were called active. Roughly 1% stayed inconclusive and do not appear here. The entries come from a sample that favours actives as a whole. Some structures have more than one record in an assay (separate samples or runs), and their calls can disagree. A number with no mark means an inactive call. The call rests on the fitted dose curve; in most records, active means well fitted activation curve with a large enough effect; inconclusive means small, poorly fitted or top-dose-only effect, or another doubt; inactive means no such curve, though single readings can be large or run the other way. Residues, ends and D or L forms follow the SMILES beside them.
On the % scale 0 is the no-effect control and ±100 the full control effect; potency means the concentration at half of the fitted maximal effect.

Chain of Rap guanine nucleotide exchange factor 4 (Homo sapiens) (Q8WZA2 whole entry, looked up): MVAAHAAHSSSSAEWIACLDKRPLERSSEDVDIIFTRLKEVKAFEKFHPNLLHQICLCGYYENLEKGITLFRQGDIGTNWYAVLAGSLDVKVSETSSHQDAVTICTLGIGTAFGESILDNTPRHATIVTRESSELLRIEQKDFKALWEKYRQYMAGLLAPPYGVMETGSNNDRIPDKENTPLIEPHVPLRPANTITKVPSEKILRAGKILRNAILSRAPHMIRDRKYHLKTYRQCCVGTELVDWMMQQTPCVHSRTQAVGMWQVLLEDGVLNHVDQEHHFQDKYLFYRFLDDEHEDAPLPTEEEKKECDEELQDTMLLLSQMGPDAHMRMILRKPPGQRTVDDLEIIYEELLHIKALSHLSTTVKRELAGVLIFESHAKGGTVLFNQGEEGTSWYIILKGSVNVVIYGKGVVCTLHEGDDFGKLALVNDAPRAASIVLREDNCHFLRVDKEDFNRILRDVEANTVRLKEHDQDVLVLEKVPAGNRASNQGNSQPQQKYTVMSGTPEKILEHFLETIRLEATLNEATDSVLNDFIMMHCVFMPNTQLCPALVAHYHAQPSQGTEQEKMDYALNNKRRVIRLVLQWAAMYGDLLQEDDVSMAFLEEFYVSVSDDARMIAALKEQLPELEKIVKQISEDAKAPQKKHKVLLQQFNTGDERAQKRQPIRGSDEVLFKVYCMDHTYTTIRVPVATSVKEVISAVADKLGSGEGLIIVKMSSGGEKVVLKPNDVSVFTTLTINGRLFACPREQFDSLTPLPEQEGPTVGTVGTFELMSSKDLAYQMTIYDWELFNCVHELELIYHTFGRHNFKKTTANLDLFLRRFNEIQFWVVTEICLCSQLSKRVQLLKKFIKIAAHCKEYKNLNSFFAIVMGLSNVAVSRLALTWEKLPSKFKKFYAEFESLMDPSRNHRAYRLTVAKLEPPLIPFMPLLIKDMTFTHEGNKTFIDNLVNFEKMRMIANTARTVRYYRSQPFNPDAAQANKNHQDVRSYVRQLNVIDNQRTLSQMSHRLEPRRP

The assay addresses Rap guanine nucleotide exchange factor 4 (Homo sapiens) (UniProt Q8WZA2). Put plainly: Validation qHTS for agonist of cAMP-regulated guanine nucleotide exchange factor 4 (EPAC2).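 On activation: exchange makes BODIPY-GDP fluorescence drop when released from Rap1B; series mostly up to about 150 µM.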 The following applies: EPAC2 Rap1B BODIPY-GDP exchange, fluorescence; activation: active compounds read high. The source says: Principle Investigator: Xiaodong Cheng Ph.D.
The University of Texas Medical Branch, […], TX
In multi-cellular eukaryotic organisms, the effects of cAMP are transduced by two ubiquitously-expressed intracellular cAMP receptors, the classic protein kinase A/cAMP-dependent protein kinase (PKA/cAPK) and the more recently discovered exchange protein directly activated by cAMP/cAMP-regulated guanine nucleotide exchange factor (EPAC/cAMP-GEF). Both PKA and EPAC are ubiquitously expressed in all tissues, and an increase in intracellular cAMP levels will lead to the activation of both PKA and EPAC. Therefore, careful dissections of the individual role and relative contribution of EPAC and PKA within the overall cAMP signaling in various model systems are critical for further elucidating the mechanism of cAMP signaling. To date no EPAC-specific antagonists and agonist, as well as isoform-specific agonists have been reported, and developing EPAC-specific pharmacological probes to determine the physiological functions that EPAC play in the overall cAMP-mediated signaling remains a major challenge within the research field. Furthermore, identified regulators of EPAC may lead to new mechanism-based therapeutic strategies specifically targeting the EPAC / cAMP-signaling components as EPAC has been implicated to play important roles in major human pathological conditions such as diabetes, heart disease, and cancer.
This qHTS will be used to screen the Molecular Libraries Small Molecule Repository (MLSMR) as a concentration-titration series using the NCGC unique quantitative screening (qHTS) platform to find activators for EPAC1. In addition, this assay will also be used as a counterscreen for the EPAC2 qHTS. This fluorescent based assay is developed and validated for EPAC1 that measures exchange using EPAC effector Rap1 complex with BODIPY-GDP, a GDP analog with a tethered fluorophores. Activators are identified by monitoring the change in fluorescence signal as the exchanged free BODIPY-GDP has a reduced fluorescence compared to Rap1-bound BODIPY-GDP. Increase in signal (activation) is the desired outcome for the EPAC1 agonist while no activity in this assay is desired for the EPAC2 agonist counterscreen.
[1] de Rooij, J., Zwartkruis, F. J., Verheijen, M. H., Cool, R. H., Nijman, S. M., Wittinghofer, A., and Bos, J.L. (1998) Nature 396, 474-477.
Briefly, three uL of reagents (100 nM EPAC2, 250 nM RAP1B-BODIPY-GDP, 50 uM GDP) were dispensed into a 1536-well Greiner black solid-bottom medium binding assay plate. Controls and test compounds (23 nL) were transferred to the plate via a Kalypsys pin tool equipped with a 1536-pin array. The plates were centrifuged at 1,000 rpm for 15 seconds followed by 5 minute incubation at room temperature. The assay plates were read at 5 minute intervals for 30 minutes in the ViewLux plate reader using 480nm excitation and 540nm emission filters. The results were normalized to the agonist positive control of 6.5 mM cAMP.
(In general: In qHTS, concentration-response curves come from the screen itself.)
With `COCC(=O)N1CCC2(CC1)CN(c1cccc(-c3ccccc3)c1)C2`, the activation was -17%.

Regarding `O=C(C[N+]12CCCc3cccc(c31)CCC2)c1ccccc1`, the activation is -2.28%.

As to `Cc1ccc(N)cc1O`, the activation is 2.89%.

For the compound `CC(=O)Nc1ccc(S[C@@H](CCN2CC[C@H](C(C)(C)C)CCC2=O)c2ccccc2)cc1`, the activation is -31.2%.

For the compound `CN1CCCC(CNC(=O)c2cnn(-c3ncc4c(n3)-c3ccccc3CC4)c2C2CC2)C1` (centres undefined), the activation is -10.8%.

Consider `CC(C)C[C@@H](CO)N1CCN(Cc2cccc(C#N)c2)CCC1=O`, for which the activation is -27.7%.

Consider `COc1cccc(-c2ccc3ncnc(NCc4cccnc4)c3c2)c1`, for which the activation is -11%.

Regarding `CCCCCCCCCCCCCCCC[n+]1ccc(/C=C/c2c(C)[nH]c3ccccc23)cc1`, the activation was -30%.

Take `O=c1c(-c2ccc(Cl)cc2)nc2cnc(N3CCOCC3)nc2n1Cc1ccc(F)cc1`: the activation is -11.5%.

With `O=C(c1cc(C(F)(F)F)cc(C(F)(F)F)c1)N1CCC2(CCCN(Cc3ccccc3)C2)CC1`, the activation was -6.26%.

As to `CC1(S(=O)(=O)O)CC(=O)c2ccccc2C1=O` (centres undefined), the activation was 3.25%.

In the case of `CCOC(=O)C[C@H]1c2cc(F)ccc2S(=O)(=O)N1C1CCCC1`, the activation was -9.78%.

Consider `CC[C@@]1(O)C(=O)OCc2c1cc1n(c2=O)Cc2cc3c([N+](=O)[O-])cccc3nc2-1`, for which the activation is 5.92%.

In the case of `CC(C)C(C)/C=C/C(C)C1CCC2C3=CCC4CC(=O)CC[C@@]4(C)C3CC[C@]21C` (some centres undefined), the activation was 0.449%.

For the compound `COCCn1c(=O)c(C)nc2cnc(OC)nc21`, the activation is -6.26%.

Turning to `Nc1ncnc2c1ncn2[C@@H]1O[C@H](COP(=O)(O)OP(=O)(O)OP(=O)(O)O)[C@@H](O)[C@H]1O`, the activation is 1.95%.

Consider `CC(C)(CNC(=O)c1cnn(-c2nccc(-c3ccccc3F)n2)c1C1CC1)N1CCOCC1`, for which the activation was -17.8%.

In the case of `CC(=O)NCCNc1nc(-c2ccccc2CN(C)C)nc2ccccc12`, the activation was -19.9%.

On to `CC(C)CCCC(C)C1CCC2C3C(=O)C=C4CC(O)CC[C@@]4(C)C3CC[C@@]12C` (some centres undefined), for which the activation is -16%.

With `COc1ccc(CN([C@H](CO)CC(C)C)S(=O)(=O)N(Cc2ccccc2)[C@H](CO)CC(C)C)cc1`, the activation is -27.3%.

For `COCCn1c(=O)c(CCc2ccccc2)nc2cnc(N3CCN(C)CC3)nc21`, the activation is -2.75%.

Turning to `Cc1cc(/C=C/c2ccnc3ccccc23)ccc1N(C)C`, the Potency was 50.1 µM (active).

Take `COc1ccc(-n2c(=O)c(-c3cccs3)nc3cnc(Nc4ccccc4)nc32)cc1`: the activation was -5.89%.

On to `CC[C@H]1OC(=O)[C@H](C)[C@@H](O[C@H]2C[C@@](C)(OC)[C@@H](O)[C@H](C)O2)[C@H](C)[C@@H](O[C@@H]2O[C@H](C)C[C@H](N(C)C)[C@H]2O)[C@](C)(O)C[C@H](C)C(=NOCOCCOC)[C@H](C)[C@@H](O)[C@]1(C)O`, for which the activation was -4.72%.

Take `OC(c1ccc2c(c1)CN(Cc1cccn1-c1ncccn1)CCO2)C1CCCCC1` (centres undefined): the activation was -21.5%.

On to `O=C(Nc1ccc(C(F)(F)F)cc1[N+](=O)[O-])O[C@H]1[C@H](Cc2ccccc2)NS(=O)(=O)[C@H]2C[C@@H]3C=C[C@]12O3`, for which the activation is -19.6%.

Consider `N#Cc1ccc(CN2CC[C@@]3(CCCN(C(=O)c4ccco4)C3)C2)cc1`, for which the activation is -12.3%.

In the case of `COc1ccccc1CNc1ncncc1-c1ccccc1CN(C)C`, the activation is -6.39%.

Consider `CCOC(=O)CCC(=O)O[C@H]1C(O[C@@H]2C(C)[C@H](O[C@H]3C[C@@](C)(OC)C(O)C(C)O3)C(C)C(=O)OC(CC)[C@@](C)(O)C(O)[C@H](C)C(=O)C(C)C[C@]2(C)O)OC(C)CC1N(C)C` (some centres undefined), for which the activation was -16.2%.

On to `COc1ccccc1-c1nccc(NCc2cccc(C)c2)n1`, for which the activation was -13.6%.

With `C=C[C@@H]1c2cc(C)ccc2N(S(=O)(=O)c2ccc(C)cc2)[C@H](c2ccc(OC(C)=O)cc2)C1(C#N)C#N`, the activation was -9.82%.

Consider `O=C(O)COc1ccc(CCNS(=O)(=O)c2ccccc2)s1`, for which the activation is 2.15%.

For the compound `Cc1noc(C)c1-c1nc(NCc2cccnc2)c2ccccc2n1`, the activation was -6.22%.

In the case of `c1ccc2nc3ccccc3cc2c1`, the activation was -8.02%.

`O=C(c1ccncc1)N1CCC2(CCCN(c3ccc(-c4ccccc4)cc3)C2)CC1`: the activation is -3.07%.

In the case of `COc1cccc(CNC(=O)c2c(OC)cc(=O)n3c2CCN(C(=O)c2cc(C)ccc2C)CC3)c1`, the activation is -2.82%.

For the compound `Cc1oc(-c2ccccc2NC(=O)C2CCCO2)nc1CNC(=O)c1[nH]c2c(C)ccc(C)c2c1C` (centres undefined), the activation is 8.6%.

For `O=c1c(-c2ccccc2)nc2cnc(Oc3ccccc3)nc2n1Cc1cccs1`, the activation is -18.6%.

As for `COc1ccc2c(c1)-c1nc(-n3ncc(C(=O)NCC4CCCN(C)C4)c3C3CC3)ncc1CC2` (centres undefined), the activation is 1.91%.

With `OC(c1cccnc1)c1ccc2c(c1)CN(Cc1cn(-c3ccccc3)nc1-c1ccccc1)CCO2` (centres undefined), the activation was -2.05%.

For the compound `CC(C)NC(=O)N1CCC2(CC1)CCN(S(=O)(=O)c1ccccc1)CC2`, the activation is -7.09%.

Take `CC(=O)OC1CCC2(C)C3CC(=O)C4(C)C(CC5OC6(CCC(C)CO6)C(C)C54)C3CC[C@H]2C1` (some centres undefined): the activation is -13.5%.

As to `Cc1nc(NCc2c(F)cccc2F)sc1-c1ccn(CCN2CCOCC2)n1`, the activation is -13.4%.

Take `COc1ccc(C(=O)C[n+]2cccc3cccc(O)c32)cc1`: the activation is -13.2%.

Take `Nc1ccc2cc3ccc(N)cc3nc2c1`: the Potency is 89.1 µM (active).

On to `CN(C)C(=O)c1ccc(-c2nc(N3CCOCC3)c3ccccc3n2)cc1`, for which the activation is -5.48%.

Turning to `COc1ccc(C(=O)N2CCC[C@@]3(CCN(c4ncccn4)C3)C2)cc1`, the activation was -15.1%.

Take `C/C1=C2N=C(/C=C3N=C(/C(C)=C4\[N-][C@@](C)([C@@H]5N=C1[C@](C)(CCC(=O)NCC(C)OP(=O)(O)O[C@H]1[C@@H](O)[C@@H](n6cnc7cc(C)c(C)cc76)O[C@@H]1CO)[C@H]5CC(N)=O)[C@@](C)(CC(N)=O)[C@@H]4CCC(N)=O)[C@@](C)(CC(N)=O)[C@@H]\3CCC(N)=O)C(C)(C)[C@@H]/2CCC(N)=O.CC(=O)O.[Co]` (some centres undefined): the Potency was 56.2 µM (active).

Consider `CC1(C)CCC2=C(O1)c1ccccc1C(=O)C2=O`, for which the Potency is 70.8 µM (active) and the activation was 17.8%.

Regarding `CC(C)CC(NC(=O)CN)C(=O)NC(Cc1ccccc1)C(=O)O` (stereo not drawn) (H-Gly-Leu-Phe-OH; configuration not given here), the activation is -3.33%.

Turning to `CCCN(CCC)c1ccc(/C=C/c2ccnc3ccccc23)cc1`, the Potency was 100 µM (active).

Take `CCn1c(-c2ccccc2F)nc2cc(NC(C)=O)cc(C(=O)N3CCNC(=O)C3CC(=O)OC)c21` (centres undefined): the activation is -2.82%.

As to `COc1ccccc1/C=C\C(=O)OC[C@@H]1CCCN2CCCC[C@H]12`, the activation was -21.1%.

With `OC1CCN(Cc2ccc3c(c2)CN(Cc2ccc(Oc4ncccn4)cc2)CCO3)CC1`, the activation was -1.28%.

For `Cc1c(C(=O)N(C)Cc2cscn2)sc2ncnc(NC[C@H]3CCc4ccccc4O3)c12`, the activation is -2.34%.

Take `CCCCCCC[n+]1ccc(/C=C/c2c(C)[nH]c3ccccc23)c2ccccc21`: the activation is -18.3%.

Take `COc1cccc2c1C(=O)c1c(O)c3c(c(O)c1C2=O)C[C@@](O)(C(=O)CO)C[C@@H]3O[C@H]1C[C@H](N)[C@H](O)[C@H](C)O1`: the activation is -17.2%.

As for `Cc1cccc(CN2Cc3cccc4c3[C@H](C=CC4)CC2=O)c1`, the activation was -35.8%.

Regarding `CC(C)c1c(O)ccc2c1CCC1[C@@](C)(C=O)CCC[C@@]21C` (some centres undefined), the activation is 22.5%.

For the compound `CC(=O)OCC1=C(C(=O)O)N2C(=O)C(NC(=O)CSc3ccncc3)[C@@H]2SC1` (some centres undefined), the activation was -16.2%.

Turning to `COc1cccc(Cn2c(=O)c(-c3ccc(F)cc3)nc3cnc(N4CCNCC4)nc32)c1`, the activation was 12.8%.

Turning to `C=C1Cc2c(Cl)cc3[nH]c4c5c3c2[C@@]2(O)[C@@H]1C[C@@H]2C(C)(C)O[C@H]5[C@@H]1CC[C@@]2(O)[C@@]35O[C@@H]3[C@@H](O)[C@@H](C(=O)O)O[C@H]5CC[C@]2(C)[C@@]41C`, the activation is -9.97%.

For `CC(C)C[C@@H](CC#N)N1CCN(Cc2ccccc2)CCC1=O`, the activation is -11.1%.

For `Cc1cc2nc3c(=O)[nH]c(=O)nc-3n(CC(O)C(O)C(O)CO)c2cc1C` (centres undefined), the Potency was 89.1 µM (active).

As for `CN(C)c1ccc(/C=C/c2ccnc3ccccc23)cc1Cl`, the activation is -5.92%.

Turning to `N#CC[C@H](Cc1ccccc1)N1CC[C@@H](NC(=O)OCc2ccccc2)CCC1=O`, the activation was -28.7%.

As for `O=c1c(-c2ccc(F)cc2)nc2cnc(Oc3cccc(Cl)c3)nc2n1C[C@H]1CCCO1`, the activation is 10.2%.

For the compound `COc1cccc(Nc2ncc3nc(C)c(=O)n(C[C@H]4CCCO4)c3n2)c1`, the activation is -13.4%.

For `CN(C)c1ccc(/C=C/c2c3ccccc3nc3ccccc23)cc1`, the activation is -14.9%.

On to `COc1ccccc1-c1nccc(NCc2ccccc2)n1`, for which the activation is -0.806%.

On to `CC(N)(COP(=O)(O)O)C(=O)O` (centres undefined), for which the activation is 4.78%.

With `NC(=S)c1ccc[n+]([C@@H]2O[C@@H](COP(=O)([O-])OP(=O)(O)OC[C@H]3O[C@@H](n4cnc5c(N)ncnc54)[C@H](OP(=O)(O)O)[C@@H]3O)C(O)C2O)c1` (some centres undefined), the activation is -34.4%.

In the case of `FC(F)(F)C(Cl)Br` (centres undefined), the activation was -29.1%.

Turning to `CC[C@@]1(O)C(=O)OCc2c1cc1n(c2=O)Cc2cc3c(CN(C)C)c(O)ccc3nc2-1`, the Potency is 89.1 µM (active).

As to `COc1ccc(OC)c(CN2CCCC(c3nc(-c4ccncc4)ncc3-c3ccccc3C)C2)c1` (centres undefined), the activation is -2.68%.

Take `COC(=O)c1ccccc1C(=O)NCC1Cc2cc(-c3nc(C)cnc3C)ccc2O1` (centres undefined): the activation is -20.8%.

`COc1ccc(C(=O)N2CCC3(CC2)c2ccccc2[C@@H](NC(=O)c2ccccn2)[C@@H]3OC)c(O)c1`: the activation is 3.44%.

Take `CO[C@H]1[C@H](NC(=O)c2ccsc2)c2ccccc2C12CCN(Cc1c(O)ccc3ccccc13)CC2`: the activation is -7.57%.
